The record followed here is PubChem BioAssay AID1508602 (The Scripps Research Institute Molecular Screening Center, 2020).

Hit rate of the full screen: of about 650,000 compounds, about 6,800 (1%) were called active. The list comes from a sample in which actives are over-represented; it also holds similar structures and randomly drawn compounds. Values without a mark were called inactive. Cut-off read from the data, not from the text of the source: active = activation above about 4.9%; inactive = the rest.

For the test, the target named is G-protein coupled receptor 151 (Homo sapiens) (UniProt Q8TDV0). In words: activates the human receptor GPR151, primary screen, cell-based, PathHunter beta-arrestin, luminescence (AID 1508602).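 Note: 0% = median of compound wells and 100% = cells with positive control.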 To be noted: PathHunter beta-arrestin GPR151 cells, at 11.2 µM, hits give high values.
G-protein coupled receptor 151 (Homo sapiens), sequence (Q8TDV0 whole entry, looked up): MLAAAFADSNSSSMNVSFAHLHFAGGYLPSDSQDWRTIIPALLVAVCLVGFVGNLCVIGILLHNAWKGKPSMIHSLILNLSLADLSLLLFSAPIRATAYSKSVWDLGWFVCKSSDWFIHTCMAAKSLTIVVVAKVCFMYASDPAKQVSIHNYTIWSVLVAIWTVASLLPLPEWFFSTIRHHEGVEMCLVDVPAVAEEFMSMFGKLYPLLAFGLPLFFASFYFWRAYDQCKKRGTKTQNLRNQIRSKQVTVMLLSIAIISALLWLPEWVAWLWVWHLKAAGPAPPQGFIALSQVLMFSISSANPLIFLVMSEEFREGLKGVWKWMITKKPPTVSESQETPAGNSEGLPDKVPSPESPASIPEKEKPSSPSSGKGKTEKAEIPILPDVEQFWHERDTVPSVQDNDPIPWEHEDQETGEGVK
As to `CCCCOC(=O)c1ccc(NC(=O)C2C3C=CC(O3)C2C(=O)O)cc1` (configuration not stated), the activation was -1.25%. Consider `COc1cc2nc(-c3ccc4c(c3)C(=O)N(CCC(C)C)C4=O)oc(=O)c2cc1OC`, for which the activation was 5.83% (active).

On to `CCOc1nn(CC)cc1-c1nnc(SCC(=O)NC)n1C`, for which the activation was 1.61%. `COc1ccccc1C1CCCN1C(=O)C1CCN(c2nc(C)c3ccccc3n2)CC1` (configuration not stated): the activation was 11.3% (active). In the case of `COc1ccc(C(=O)N/N=C/c2ccc(O)c3ncccc23)cc1` it was -2.28%; in that of `COc1cccc(NC(=O)CSc2nnc(-c3ccc(NS(C)(=O)=O)cc3)o2)c1`, 0.627%.

As to `Cc1[nH]nc(Nc2cccc(C(F)(F)F)c2)c1[N+](=O)[O-]`, the activation was 0.158%. For `COc1ccc(NC(=O)CSc2nc3n[nH]c(C)c3c(=N)n2-c2ccccc2Cl)c(OC)c1`, the activation is 0.84%.

Consider `COc1cc(Nc2ccnc(Nc3ccc(N4CCOCC4)cc3)n2)cc(OC)c1OC`, for which the activation was 5.76% (active). In the case of `C#CCN=Cc1c(O)n(CC)c(=S)n(CC)c1=O` it was -0.872%; in that of `CC(C)(C)CC(C)(C)c1ccc(OCC(=O)NNC(=O)c2ccccc2Cl)cc1`, -0.581%.

Consider `CCCCSC1=C(C#N)C(c2ccc(OC)cc2)C2=C(CC(C)(C)CC2=O)N1` (configuration not stated), for which the activation is 1.78%. On to `Cc1nn(-c2ccccc2)c2c1C(c1ccc(-c3ccccc3)cc1)C(C#N)=C(N)O2` (configuration not stated), for which the activation is -3.52%. Consider `CCOc1ccc(/C=C2N=C(/C=C\c3cccc([N+](=O)[O-])c3)OC/2=O)cc1`, for which the activation was -1.22%. With `CCOc1ccc2c(c1)=C/C(=C\c1[nH]c(=S)[nH]c1O)C(=O)N=2`, the activation was -0.225%. Consider `CSc1ncc(C(=O)Nc2ccc(F)cc2C)c(C)n1`, for which the activation was -0.309%. In the case of `CCOc1ccc(C(c2sc3nc(C)nn3c2O)N2CCCC2)cc1OC` (configuration not stated) it was 0.827%; in that of `O=C(COc1ccc(CO)cc1)Nc1ccc(Cl)c(Cl)c1`, 8.11% (active). Turning to `CC1CN(c2ncnc3c2c(-c2ccccc2)cn3-c2cccc(C(F)(F)F)c2)CC(C)O1` (configuration not stated), the activation was -1.46%. With `COc1ccc(NC(=O)Cn2nnc(-c3ccccc3NC(=O)c3cccc(C)c3)n2)cc1` the figure was -0.639%; with `COc1ccc(C(=O)Nc2sc3c(c2C(N)=O)CCCC3)cc1`, 5.12% (active).

Take `C=C(C)CSc1nc2sc3c(c2c(=O)n1-c1ccc(OC)cc1)CC(C)(C)OC3`: the activation is 5.02% (active).

With `CCn1c(C(CC(C)C)NC(=O)C2CC2)nc2cccnc21` (configuration not stated), the activation is -0.148%. With `C#CCN1C(=O)S/C(=C/c2cc(Cl)c(O)c(OC)c2)C1=O` the figure was 2.53%; with `COCCNC(=O)CSc1nccn1Cc1ccco1`, 4.92% (active).

With `CCOC(=O)c1c(-c2ccc([N+](=O)[O-])cc2)csc1NC(=O)c1ccccc1`, the activation is -1.07%. Turning to `Cn1cnnc1Sc1nc2c(c(=O)n(C)c(=O)n2C)n1Cc1ccc(F)cc1`, the activation is -1.79%. With `CCN1C(=O)CC(C(=O)OC)C12CCN(Cc1ccc(OC)c(OC)c1)CC2` (configuration not stated) the figure was 2.97%. As to `CCC1=C(C)c2cc3nc(C(=O)OCc4ccccc4)c(C)c-3c(C)n2C1C` (configuration not stated), the activation was 5.68% (active).

For `CN(CC(=O)Nc1ccccc1Cl)S(=O)(=O)c1ccc(F)cc1`, the activation is -1.27%. In the case of `CC(=O)Nc1ccc(S(=O)(=O)NC2(C(F)(F)F)C(=O)NC(C)=C2C#N)cc1` (configuration not stated) it was 0.355%; in that of `CCn1c(COc2ccccc2)nnc1Sc1ccc([N+](=O)[O-])cc1C=O`, 8.41% (active); in that of `OC(COc1ccccc1F)CN1CCOCC1` (configuration not stated), 0.198%.

As to `CN(CC(=O)Nc1cccc2c1CCCC2)S(=O)(=O)c1ccc(Cl)cc1`, the activation was 5.67% (active). With `Cc1nc(C)n(CCC(=O)N2CCN(Cc3ccccc3F)C[C@@H]2C(C)C)n1` the figure was -0.818%; with `O=C(CNC(=S)N(Cc1cccs1)C1CCCCC1)NCCC1=CCCCC1`, 2.8%; with `O=C(c1cc([N+](=O)[O-])ccc1NC1CCCCC1)N1CCOCC1`, 9.09% (active). For `O=C(NCc1ccc(F)cc1)c1nn2c(C(F)(F)F)cc(-c3cccs3)nc2c1Cl`, the activation is 0.443%. With `Cc1c(Cl)cccc1-n1c(/C=C/c2cccc3ccccc23)nc2ccccc2c1=O` the figure was 1.58%; with `c1ccc(N2CCN(c3ccccn3)CC2)nc1`, -0.177%. Turning to `COc1cc(Br)cc(/C=N/NC(=O)c2cc(-c3ccccc3)n[nH]2)c1O`, the activation was 3.1%. Turning to `c1ccc(CN2CCC(Nc3nnnn3-c3ccccc3)CC2)cc1`, the activation is 0.295%.

As to `COC(=O)c1ccccc1NC(=O)C1=CC(c2cccc(OC)c2)=NS(=O)(=O)N1C`, the activation was 2.65%. In the case of `Cc1cc(CN(C)Cc2nc(NCC3CCCO3)c3ccc(Cl)cc3n2)on1` (configuration not stated) it was -0.552%; in that of `Cc1ccc(C(=O)Oc2ccccc2/C=N/N=C2\NC(=O)C(CC(=O)O)S2)cc1` (configuration not stated), 7.49% (active); in that of `O=C(CN1C(=O)c2ccc([N+](=O)[O-])cc2C1=O)NC(c1ccccc1)c1ccccc1`, 0.498%.

Consider `CCOC1=C/C(=C/c2c(N)n3nc(N4CCCC4)sc3nc2=O)C=CC1=O`, for which the activation is -1.93%.

Turning to `COc1ccc(N2CCN(C(CNS(=O)(=O)c3c(C)cc(C)cc3C)c3cccnc3)CC2)cc1` (configuration not stated), the activation was 0.0567%. With `CC(C)CNC(=O)C(C)N(c1ccccc1)S(C)(=O)=O` (configuration not stated) the figure was 1.91%; with `Cn1c(SCC(=O)NC(Cc2ccccc2)C(=O)O)nnc1-c1ccncc1` (configuration not stated), -0.851%. Turning to `COc1ccc(C(=O)NCCc2ccc(F)cc2)cc1[N+](=O)[O-]`, the activation was 0.474%. In the case of `CC(C)n1c(Nc2ccc3ncccc3c2)nc2c(N)ncnc21` it was 0.875%; in that of `O=C(NNC(=O)C1CCCN(S(=O)(=O)c2cccc(Cl)c2)C1)C1CC1` (configuration not stated), 0.674%; in that of `Cc1cnc(Nc2ccc(N3CCOCC3)cc2)nc1NCc1cccc(C(F)(F)F)c1`, 6.5% (active). On to `N#C/C(=C/c1ccc(Br)o1)C(=O)NCCc1c[nH]c2ccccc12`, for which the activation is 0.189%.

For the compound `NC(=O)NC(=O)COC(=O)/C=C/c1ccccc1Cl`, the activation is 1.72%. As for `CC(C)CC(C(=O)Nc1ccc(Cl)cc1)N1C(=O)c2ccccc2C1=O` (configuration not stated), the activation was -0.915%.
